# Data as given in PubChem BioAssay (EPA / NIEHS).
# Where “and” joins values, the source holds several entries; their conditions need not be identical. Equal entries are not always repeated. Results filed as inconclusive are left out. More than one record can exist for a structure, and the calls need not agree. Calls of active or inactive are those of the source. Rule for the calls: active = hit-call score of the fitted dose curve at least 0.9, where 1 is the maximum; inconclusive = response in the unintended direction; inactive = score below 0.9.
# Columns and labels:
# [1] = TOX21_p53_BLA_p2_viability: Viability Assessment in the Tox21 HCT-116 p53 Agonism Beta-lactamase Assay, Phase 2 (AID 2283591);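 note: compound exposure lasted 16 h at 37 °C; actives lower the ATP signal meaning cytotoxicity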
# Summary of the method: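 HCT116 p53-bla cells, 4000/well, dosed after 5 h plating (217-fold dilution of DMSO stocks) and incubated 16 h at 37C. Viability taken as cellular ATP by CellTiter-Glo luminescence after 30 min RT; signal loss marks cytotoxicity.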
# [2] = target: Cellular tumor antigen p53 (Homo sapiens) (UniProt P04637); test: TOX21_p53_BLA_p2_ratio: Tox21 HCT-116 p53 Agonism Beta-lactamase Assay, Ratio, Phase 2 (AID 2283592)
# Cellular tumor antigen p53 (Homo sapiens), sequence (P04637 whole entry, looked up): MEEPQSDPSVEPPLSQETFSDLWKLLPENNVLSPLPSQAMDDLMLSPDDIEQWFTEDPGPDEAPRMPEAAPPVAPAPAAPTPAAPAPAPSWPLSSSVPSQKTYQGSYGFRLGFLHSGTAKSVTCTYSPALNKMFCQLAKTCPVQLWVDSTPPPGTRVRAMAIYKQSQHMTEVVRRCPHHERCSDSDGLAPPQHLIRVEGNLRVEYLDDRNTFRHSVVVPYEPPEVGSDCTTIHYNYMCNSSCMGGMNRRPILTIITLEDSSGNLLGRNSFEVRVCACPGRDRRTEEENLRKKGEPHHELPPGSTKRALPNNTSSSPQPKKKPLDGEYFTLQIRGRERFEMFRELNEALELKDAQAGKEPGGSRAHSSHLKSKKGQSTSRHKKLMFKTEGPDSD
# Summary of the method: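 HCT116 p53-bla; 4000 cells/well; 5 h pre-incubation; cpd in DMSO, 217-fold dilution; 16 h 37C/5% CO2; CCF4-AM 2 h RT; Ex 405, Em 460/530 ratio; DMSO = baseline; positive fitting direction.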
# [3] = TOX21_p53_BLA_p3_viability: Viability Assessment in the Tox21 HCT-116 p53 Agonism Beta-lactamase Assay, Phase 3 (AID 2283593);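 note: cells exposed to compound for 16 h before reading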
# Summary of the method: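 HCT116 cells, 4000/well, dosed 5 h after plating by pin transfer (217-fold dilution from DMSO stock) and incubated 16 h at 37C, 5% CO2. Viability read as ATP luminescence with CellTiter-Glo after 30 min at room temperature.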
# [4] = target: Cellular tumor antigen p53 (Homo sapiens) (UniProt P04637); test: TOX21_p53_BLA_p3_ratio: Tox21 HCT-116 p53 Agonism Beta-lactamase Assay, Ratio, Phase 3 (AID 2283596)
# Summary of the method: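 HCT116 p53-bla cells (4000/well) given compound in DMSO (217-fold dilution) after 5 h, incubated 16 h at 37C. CCF4-AM substrate 2 h at room temperature; 460/530 nm emission ratio, gain fitted against DMSO.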
# [5] = TOX21_p53_BLA_p4_viability: Viability Assessment in the Tox21 HCT-116 p53 Agonism Beta-lactamase Assay, Phase 4 (AID 2283597);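 note: hits lower the luminescence signal meaning cytotoxicity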
# Summary of the method: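 Cells plated, 5 h pre-incubation; DMSO compounds pinned (217-fold dilution); 16 h, 37C/5% CO2; CCF4-AM 2 h RT; CellTiter-Glo 30 min RT; luminescence read.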
# [6] = target: Cellular tumor antigen p53 (Homo sapiens) (UniProt P04637); test: TOX21_p53_BLA_p5_ratio: Tox21 HCT-116 p53 Agonism Beta-lactamase Assay, Ratio, Phase 5 (AID 2283599)
# Summary of the method: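 HCT-116 p53-bla cells (4000/well) plated 5 h, dosed with compound (217-fold DMSO dilution) for 16 h at 37 C; CCF4-AM substrate 2 h at room temperature. Activity is the 460/530 nm emission ratio (405 nm excitation), fitted in gain-of-signal direction versus DMSO.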
# [7] = TOX21_p53_BLA_p5_viability: Viability Assessment in the Tox21 HCT-116 p53 Agonism Beta-lactamase Assay, Phase 5 (AID 2283600)
# Summary of the method: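 4000 cells/well; 5 h pre-incubation; DMSO compounds pin-transferred, 217-fold dilution; 16 h, 37C/5% CO2; CCF4-AM 2 h RT; CellTiter-Glo 30 min RT; luminescence.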
# [8] = target: Cellular tumor antigen p53 (Homo sapiens) (UniProt P04637); test: TOX21_p53_BLA_p4_ratio: Tox21 HCT-116 p53 Agonism Beta-lactamase Assay, Ratio, Phase 4 (AID 2283601)
# Summary of the method: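 HCT-116 p53 beta-lactamase reporter cells (4000/well) preincubated 5 h, then compound (217-fold dilution of DMSO stock) for 16 h at 37C. CCF4-AM substrate added 2 h at room temperature; 460/530 nm emission ratio fitted upward versus DMSO.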
# [9] = target: Norway rat Vesicular Monoamine Transporter (VMAT2), neurotransmitter transporter, Slc18a2 (gene 25549) (UniProt Q01827); test: NVS_TR_rVMAT2: NovaScreen (NVS) Transporter Assay for Norway rat Vesicular Monoamine Transporter (VMAT2), neurotransmitter transporter (AID 2283376);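 note: actives lower the bound radioligand signal below the DMSO level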
# Norway rat Vesicular Monoamine Transporter (VMAT2), neurotransmitter transporter, Slc18a2 (gene 25549), sequence (Q01827 whole entry, looked up): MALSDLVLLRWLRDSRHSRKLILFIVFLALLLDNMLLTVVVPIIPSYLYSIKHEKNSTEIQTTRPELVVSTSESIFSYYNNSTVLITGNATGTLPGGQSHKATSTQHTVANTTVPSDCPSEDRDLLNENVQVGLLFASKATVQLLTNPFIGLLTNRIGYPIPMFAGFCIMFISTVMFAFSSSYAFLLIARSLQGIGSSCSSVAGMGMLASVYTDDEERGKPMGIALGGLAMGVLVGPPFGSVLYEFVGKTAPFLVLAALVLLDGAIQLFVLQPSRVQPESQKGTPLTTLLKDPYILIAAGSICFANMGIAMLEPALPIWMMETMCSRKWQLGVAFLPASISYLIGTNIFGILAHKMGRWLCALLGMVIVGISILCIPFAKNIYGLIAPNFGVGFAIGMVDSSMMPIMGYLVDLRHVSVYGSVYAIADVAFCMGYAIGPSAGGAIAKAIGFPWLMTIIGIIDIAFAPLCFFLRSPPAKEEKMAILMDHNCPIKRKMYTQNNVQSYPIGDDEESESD
# Summary of the method: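 Radioligand displacement binding on rat forebrain tissue preparation, filter-based scintillation read-out 1 hour after dosing. Primary screen in duplicate at 25 uM, then concentration series for actives; loss of signal versus DMSO.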
# [10] = target: Estrogen receptor (Homo sapiens) (UniProt P03372); test: NVS_NR_hER: NovaScreen (NVS) Nuclear Receptor Binding Assay for human Estrogen Receptor (ER) (AID 2283348)
# Estrogen receptor (Homo sapiens), sequence (P03372 whole entry, looked up): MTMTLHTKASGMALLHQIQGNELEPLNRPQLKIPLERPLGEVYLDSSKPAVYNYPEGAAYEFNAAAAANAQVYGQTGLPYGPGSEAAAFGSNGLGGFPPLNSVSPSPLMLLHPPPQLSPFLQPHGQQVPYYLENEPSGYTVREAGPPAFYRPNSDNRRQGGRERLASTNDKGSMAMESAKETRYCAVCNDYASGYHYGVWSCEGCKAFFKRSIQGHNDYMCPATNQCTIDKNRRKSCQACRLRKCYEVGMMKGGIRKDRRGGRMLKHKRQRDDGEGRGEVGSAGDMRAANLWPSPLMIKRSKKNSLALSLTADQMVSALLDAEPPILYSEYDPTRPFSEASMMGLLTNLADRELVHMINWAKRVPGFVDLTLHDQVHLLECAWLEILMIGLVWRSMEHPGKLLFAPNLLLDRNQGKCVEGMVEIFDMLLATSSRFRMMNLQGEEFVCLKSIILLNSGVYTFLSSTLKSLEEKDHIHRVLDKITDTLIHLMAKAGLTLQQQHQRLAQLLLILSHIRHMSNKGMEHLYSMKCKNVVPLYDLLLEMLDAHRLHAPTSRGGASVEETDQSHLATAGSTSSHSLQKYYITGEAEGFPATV
# Summary of the method: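 Radioligand competitive displacement binding to estrogen receptor from MCF7 extract, cell-free; 18 h after dosing, scintillation read-out. Primary screen in duplicate at 25 uM; actives followed up in concentration series; loss of signal vs DMSO.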
# PGR (gene 5241) [11] = target: PGR (gene 5241) (UniProt P06401); test: TOX21_PR_BLA_Followup_Antagonist_ratio: Tox21 HEK293 Progesterone Receptor (PR) Antagonism Beta-lactamase Follow-Up Assay, Ratio (AID 2283934);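 note: PR-UAS-bla HEK293T cells stimulated with 1 nM R5020 agonist for 16 hr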
# PGR (gene 5241), sequence (P06401 whole entry, looked up): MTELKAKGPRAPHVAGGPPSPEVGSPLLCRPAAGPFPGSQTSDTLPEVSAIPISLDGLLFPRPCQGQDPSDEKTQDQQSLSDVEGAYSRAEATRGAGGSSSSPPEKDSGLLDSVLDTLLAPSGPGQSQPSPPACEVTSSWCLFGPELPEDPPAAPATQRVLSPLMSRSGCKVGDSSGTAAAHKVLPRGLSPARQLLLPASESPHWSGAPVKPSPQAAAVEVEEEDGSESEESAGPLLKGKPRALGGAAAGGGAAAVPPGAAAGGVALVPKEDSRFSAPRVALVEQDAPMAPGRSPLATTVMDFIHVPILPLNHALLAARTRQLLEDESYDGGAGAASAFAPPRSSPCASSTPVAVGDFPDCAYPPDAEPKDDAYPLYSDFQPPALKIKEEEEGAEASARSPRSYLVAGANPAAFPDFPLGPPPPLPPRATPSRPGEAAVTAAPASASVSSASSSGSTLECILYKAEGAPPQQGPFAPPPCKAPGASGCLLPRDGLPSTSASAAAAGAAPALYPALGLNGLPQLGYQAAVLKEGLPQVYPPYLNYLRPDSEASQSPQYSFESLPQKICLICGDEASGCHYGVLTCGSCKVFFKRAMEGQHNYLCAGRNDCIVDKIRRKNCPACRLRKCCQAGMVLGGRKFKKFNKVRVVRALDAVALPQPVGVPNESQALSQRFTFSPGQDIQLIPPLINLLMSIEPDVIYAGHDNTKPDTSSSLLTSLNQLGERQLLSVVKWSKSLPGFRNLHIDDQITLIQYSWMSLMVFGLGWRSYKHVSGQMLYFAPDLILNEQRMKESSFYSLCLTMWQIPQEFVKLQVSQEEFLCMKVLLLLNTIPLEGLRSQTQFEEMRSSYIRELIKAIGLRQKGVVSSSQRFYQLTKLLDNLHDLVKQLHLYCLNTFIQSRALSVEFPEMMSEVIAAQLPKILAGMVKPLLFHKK
# Summary of the method: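 Antagonist mode used 1 nM R5020 (final) as agonist on a beta-lactamase reporter line in HEK293T cells. Activity was taken from the substrate cleavage ratio after 16 hr exposure.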
# [12] = TOX21_PR_BLA_Followup_Agonist_viability: Viability Assessment in the Tox21 HEK293 Progesterone Receptor (PR) Agonism Beta-lactamase Follow-Up Assay (AID 2283935);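 note: cells exposed to compound for 16 hr at 37 °C; signal loss means lower viability so actives are cytotoxic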
# Summary of the method: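 Multiplexed viability counter-screen: ATP-coupled luciferase signal measured after 30 min at room temperature, following 16 hr compound treatment of PR-UAS-bla HEK293T cells grown in charcoal-stripped serum.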
# [13] = TOX21_PR_BLA_Followup_Antagonist_viability: Viability Assessment in the Tox21 HEK293 Progesterone Receptor (PR) Antagonism Beta-lactamase Follow-Up Assay (AID 2283936);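 note: hits lower the luminescence signal meaning cytotoxicity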
# Summary of the method: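 PR-UAS-bla HEK293T cells (3,000/well, 2% charcoal-stripped FBS) given compound plus R5020 agonist, 16 h at 37C. CellTiter-Glo added after bla read, 30 min at room temperature; luminescence loss indicates cytotoxicity.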
# PGR (gene 5241) [14] = target: PGR (gene 5241) (UniProt P06401); test: TOX21_PR_LUC_Followup_Antagonist: Tox21 HEK293 Progesterone Receptor (PR) Antagonism Luciferase Follow-Up Assay (AID 2283938);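 note: curve fitted upward as signal gain over DMSO baseline despite antagonist label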
# Summary of the method: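 Cells are grown 5 days in charcoal-stripped-FBS assay medium, plated, left 5 h, then dosed with compound and incubated 16 h. ONE-Glo reagent is added and luminescence read after 30 min.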
# [15] = TOX21_PR_LUC_Followup_Agonist_viability: Viability Assessment in the Tox21 HEK293 Progesterone Receptor (PR) Agonism Luciferase Follow-Up Assay (AID 2283941);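 note: loss of signal means cytotoxicity so actives lower viability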
# Summary of the method: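 Luminescent ATP quantitation (CellTiter-Glo) serves as the read-out; a drop flags cytotoxic compounds. Cells are HEK293-PR-A-luc grown in 10% charcoal-stripped FBS, plated 3,000/well, and exposed to compound for 16 h.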
# [16] = target: mouse Estrogen Receptor alpha (Era), Esr1 (gene 13982) (UniProt P19785); test: NVS_NR_mERa: NovaScreen (NVS) Nuclear Receptor Binding Assay for mouse Estrogen Receptor alpha (Era) (AID 2283378);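 note: hit means loss of bound radioligand signal relative to DMSO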
# mouse Estrogen Receptor alpha (Era), Esr1 (gene 13982), sequence (P19785 whole entry, looked up): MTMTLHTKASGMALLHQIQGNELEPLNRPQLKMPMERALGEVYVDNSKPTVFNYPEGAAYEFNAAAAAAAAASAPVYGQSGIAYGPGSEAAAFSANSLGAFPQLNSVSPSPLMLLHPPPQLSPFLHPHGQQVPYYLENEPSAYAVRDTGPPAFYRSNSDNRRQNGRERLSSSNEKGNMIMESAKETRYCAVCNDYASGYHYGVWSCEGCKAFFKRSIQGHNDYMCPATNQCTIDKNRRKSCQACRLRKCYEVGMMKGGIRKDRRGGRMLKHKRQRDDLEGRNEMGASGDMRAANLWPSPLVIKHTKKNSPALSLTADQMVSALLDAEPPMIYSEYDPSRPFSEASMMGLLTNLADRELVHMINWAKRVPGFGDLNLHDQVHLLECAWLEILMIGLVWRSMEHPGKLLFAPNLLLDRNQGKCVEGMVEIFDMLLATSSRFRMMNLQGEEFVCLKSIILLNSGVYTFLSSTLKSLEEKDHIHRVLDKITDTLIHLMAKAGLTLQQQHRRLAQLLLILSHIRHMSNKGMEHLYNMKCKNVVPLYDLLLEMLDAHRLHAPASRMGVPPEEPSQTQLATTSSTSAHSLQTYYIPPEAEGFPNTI
# Summary of the method: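 Extracted mouse Era incubated with tritiated or iodinated radioligand plus test chemical, 18 h. Bound fraction separated on filters, counted by scintillation. DMSO = negative control/baseline; duplicate single-point at 25 uM, then concentration-response follow-up.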
# [17] = ACEA_ER_AUC_viability: ACEA Biosciences xCELLigence Real-Time Cell Analysis on Estrogen Receptor Agonism for Viability (AID 2283782);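 note: continuous compound exposure with impedance area under curve over 80 h; hit means loss of impedance signal meaning reduced cell growth or viability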
# Summary of the method: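 T47D cells preconditioned in phenol red-free RPMI with charcoal-stripped FBS, then dosed with 8-point 1:4 series from 100 uM (up to 0.5% DMSO). Impedance monitored up to ~80 h; area-under-curve loss versus DMSO taken as viability.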
structure (smiles),measurement,setting,value
ClC1=C(Cl)C2(Cl)C(CBr)CC1(Cl)C2(Cl)Cl (centres undefined),AC50,[1],73.5 µM (active)
same,outcome,[1],inactive
same,outcome,[2],inactive
same,AC50,[3],63.4 µM (active) and 20.2 µM (active)
same,outcome,[4],inactive
same,outcome,[5],inactive
same,outcome,[6],inactive
same,AC50,[7],36.3 µM (active)
same,outcome,[7],inactive
same,outcome,[8],inactive
CCCCON=O,outcome,[1],inactive
same,outcome,[2],inactive
CC(C)(C)NC[C@H](O)c1ccc(O)cc1Cl,outcome,[1],inactive
same,outcome,[2],inactive
CC(Cl)Cl,outcome,[1],inactive
same,outcome,[2],inactive
c1ccc(C[P+](c2ccccc2)(c2ccccc2)c2ccccc2)cc1,AC50,[9],16.7 µM (active)
c1coc(-c2nc3ccccc3[nH]2)c1,outcome,[10],inactive
same,outcome,[1],inactive
same,outcome,[4],inactive
same,outcome,[5],inactive
same,outcome,[7],inactive
C[C@]12C/C(=C/O)C(=O)C[C@@H]1CC[C@@H]1[C@@H]2CC[C@@]2(C)[C@H]1CC[C@]2(C)O,outcome,[1],inactive
same,AC50,[2],42.5 µM (active)
same,outcome,[2],inactive
same,AC50,[3],66.6 µM (active)
same,outcome,[3],inactive
same,outcome,[4],inactive
same,AC50,[5],52.8 µM (active) and 34.6 µM (active)
same,outcome,[6],inactive
same,AC50,[7],71.4 µM (active)
same,outcome,[7],inactive
same,outcome,PGR (gene 5241) [11],inactive
same,outcome,[12],inactive
same,outcome,[13],inactive
same,outcome,PGR (gene 5241) [14],inactive
COP(=S)(NC(C)C)Oc1ccc(C)cc1[N+](=O)[O-] (centres undefined),AC50,[10],11.5 µM (active)
same,AC50,PGR (gene 5241) [11],20.3 µM (active)
same,outcome,[12],inactive
same,outcome,[13],inactive
same,AC50,PGR (gene 5241) [14],21.2 µM (active)
same,outcome,[15],inactive
Cc1ccc(S(=O)(=O)C(I)I)cc1,AC50,[9],1.19 µM (active)
CC[N+](CC)(CC(=O)Nc1c(C)cccc1C)Cc1ccccc1,outcome,[9],inactive
CCCBr,outcome,[1],inactive
CCCC(O)C(O)CO (centres undefined),outcome,[9],inactive
N#CC(C#N)=NNc1cccc(Cl)c1,outcome,[16],inactive
same,AC50,[1],20.8 µM (active)
same,AC50,[2],2.66 µM (active)
same,outcome,[3],inactive
same,AC50,[4],1.24 µM (active)
same,AC50,[5],6.28 µM (active)
same,AC50,[6],26.7 µM (active)
same,AC50,[7],46.1 µM (active)
same,AC50,[8],13.8 µM (active)
C[Si](C)O[Si](C)C,outcome,[9],inactive
C1CNCCN1,outcome,[9],inactive
CCCN(CCC)c1c([N+](=O)[O-])cc(S(C)(=O)=O)cc1[N+](=O)[O-],outcome,[10],inactive
same,AC50,[17],50 µM (active)
C=C(C)C(=O)OCCOCCOCCOC(=O)C(=C)C,outcome,[9],inactive
BrCCCCCCBr,outcome,[1],inactive
same,outcome,[2],inactive
same,outcome,[3],inactive
same,outcome,[4],inactive
Oc1cc[c]([Hg][Cl])cc1,AC50,[1],20.9 µM (active) and 10.7 µM (active)
same,AC50,[2],13.9 µM (active)
same,outcome,[2],inactive
same,AC50,[3],41.6 µM (active) and 18.9 µM (active)
same,AC50,[4],30.1 µM (active) and 35.2 µM (active)
same,AC50,[5],20.4 µM (active) and 9.85 µM (active)
same,AC50,[6],39.2 µM (active) and 17.4 µM (active)
same,AC50,[7],25.3 µM (active) and 10.5 µM (active)
same,AC50,[8],41 µM (active) and 19.2 µM (active)
CN(C)c1ccc(C(=C2C=CC(=[N+](C)C)C=C2)c2ccccc2)cc1,outcome,[9],inactive
CN(c1nccc(=O)[nH]1)C1CCN(c2nc3ccccc3n2Cc2ccc(F)cc2)CC1,outcome,[9],inactive
CCCCCCCCCCCCCCCC(=O)OC/C=C(C)/C=C/C=C(C)/C=C/C1=C(C)CCCC1(C)C,outcome,[9],inactive
COC(=O)OC,outcome,[9],inactive
[Cl][Sc]([Cl])[Cl],outcome,[9],inactive
CCCCCCCCCCCCCC[P+](CCCCCC)(CCCCCC)CCCCCC,AC50,[1],33.6 µM (active) and 20.1 µM (active)
same,outcome,[1],inactive
same,AC50,[2],59.6 µM (active) and 51.8 µM (active)
same,outcome,[2],inactive
same,AC50,[3],46.3 µM (active) and 28.9 µM (active)
same,AC50,[4],67.4 µM (active) and 50.1 µM (active) and 7.15 µM (active)
same,AC50,[5],34.3 µM (active) and 20.3 µM (active)
same,outcome,[5],inactive
same,AC50,[6],59.5 µM (active) and 58.6 µM (active)
same,outcome,[6],inactive
same,AC50,[7],32.3 µM (active) and 26.6 µM (active)
same,AC50,[8],66 µM (active) and 48.6 µM (active)
Cc1cc(CCC(=O)OCCOCCOCCOC(=O)CCc2cc(C)c(O)c(C(C)(C)C)c2)cc(C(C)(C)C)c1O,outcome,[9],inactive
O=C1C[C@@H]2OCC=C3CN4CC[C@]56c7ccccc7N1[C@H]5[C@H]2[C@H]3C[C@H]46 (tested in a mixture with another compound),outcome,[1],inactive
same,outcome,[2],inactive
same,AC50,[3],41.2 µM (active)
same,outcome,[3],inactive
same,AC50,[4],36.6 µM (active)
same,outcome,[4],inactive
same,outcome,[5],inactive
same,outcome,[6],inactive
same,outcome,[7],inactive
same,outcome,[8],inactive
CCCCC(CC)C(=O)O (centres undefined),outcome,[9],inactive
Cc1oc2c(NC(=O)c3c(Cl)cccc3Cl)cccc2c1C(C)(C)O,AC50,[9],11.9 µM (active)
CCOC(=O)CC(=O)OCC,outcome,[9],inactive
